Compound activity from PubChem.
KB-V1 cytotox: qHTS assay for MDR1-selective chemotherapeutics: Primary screen using the drug-selected MDR subline cells KB-V1. KB-V1 MDR cells viability, CellTiter-Glo, 72 h. Potency, µM (titrated, usually from 46.1 µM), most hits filed as cytotoxic. 400,000 compounds, 3.4% hits. AID 1347076, 2019; also: nearly all actives have a fitted effect of over 60% in size
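Luminescent ATP read-out (CellTiter-Glo, 10 min) measures survival of drug-selected KB-V1 MDR cells after 72 h, 37 degrees C compound exposure. Medium: phenol-red-free DMEM, 10% FBS. Values from fitted concentration-response curves.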
TGFb inhibitor: qHTS for Inhibitors of TGF-b; Potency, µM (titrated, usually from 46.1 µM), hits mostly inhibitors; 410,000 compounds, 1.2% hits; AID 588855, 2011; HepG2 CAGA-GFP TGF-b/SMAD3 reporter, GFP fluorescence, 18 h; TGF-beta stimulated, 500 pg/mL final; also: nearly all actives have a fitted effect of over 65% in size
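First, reporter cells (HEPG2 CAGA-GFP) rested 2 h at 37 degrees C. Next, compounds were pinned in and TGF-beta added to 500 pg/mL final. After 18 h, GFP was imaged per cell and summed per well.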
HepG2 tox-1: qHTS for Inhibitors of TGF-b: Cytotox Counterscreen; AID 588856, 2011; HepG2 CAGA-GFP viability, ATP luminescence, 18 h; Potency, µM (doses to about 46.1 µM), hits mostly cytotoxic; 410,000 compounds, 0.76% hits
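CellTiter-Glo luminescence gave cytotoxicity after 18 hours at 37 degrees C. The cells were HepG2 CAGA-GFP in 1% FBS DMEM, stimulated with 500 pg/mL TGF-beta after compound addition. %Activity was normalised to no-cell wells (complete cell-killing) and DMSO (no toxicity), and curves were fitted and classified.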
KB-3-1 tox: qHTS assay for MDR1-selective chemotherapeutics: Primary screen using the parental adenocarcinoma cell KB-3-1. Potency, µM (top dose mostly 46.1 µM), usual class: cytotoxic. KB-3-1 viability, CellTiter-Glo ATP luminescence, 72 h. AID 1347075, 2019. 400,000 compounds, 1.4% hits; also: nearly all actives have a fitted effect of over 60% in size
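KB-3-1 cells, DMEM (no phenol red) + 10% FBS; compound by pin transfer, 72 h, 37 °C. Readout: CellTiter-Glo luminescence after 10 min. Data normalized, curve-fitted.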
S2 tox: Viability Counterscreen for Primary qHTS for Inhibitors of ATXN expression. S2 cells (HEK-293 line with an ATXN2-luciferase reporter) viability, CellTiter-Fluor protease fluorescence, 24 h. Potency, µM (series often up to 56.7 µM), most hits filed as cytotoxic. 400,000 compounds, 0.49% hits. AID 651635, 2014; also: nearly all actives have a fitted effect of over 40% in size
ATXN2 expr inh: Primary qHTS for Inhibitors of ATXN expression; HEK-293 ATXN2-luciferase reporter, luminescence, 24 h; Potency, µM (doses to about 57 µM), hits mostly inhibitors; 360,000 compounds, 0.72% hits; also: nearly all actives have a fitted effect of over 55% in size
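qHTS (up to 57 uM final) was run with 24 h compound exposure of reporter cells at 37 °C. Each well was multiplexed: SteadyGlo luminescence measured ATXN2-luciferase expression after a fluorogenic Gly-Phe-AFC viability readout (25 uM final).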
TGFb CAGA inh: qHTS for Inhibitors of TGF-b: Confirmation of Cherry Picks; shares compounds with TGFb inhibitor; HepG2 CAGA-GFP TGF-b reporter, GFP fluorescence, 18 h; cells stimulated with TGF-beta, 500 pg/mL; Potency, µM (top dose mostly 46.1 µM), hits mostly inhibitors; 1,600 compounds, 63% hits; AID 720534, 2013; also: nearly all actives have a fitted effect of over 65% in size
HepG2 tox-2: qHTS for Inhibitors of TGF-b: Cytotox Counterscreen for Cherry Picks; Potency, µM (highest dose often 46.1 µM), most hits filed as inhibitors; 1,600 compounds, 27% hits; AID 720535, 2013; shares compounds with TGFb inhibitor; HepG2 CAGA-GFP viability, ATP luminescence, 18 h; cells stimulated with TGF-beta, 500 pg/mL; also: nearly all actives have a fitted effect of over 70% in size
CCL64 TGFb inh: qHTS for Inhibitors of TGF-b: CCL64 Cells Orthogonal Assay for Cherry Picks. shares compounds with TGFb inhibitor. CCL64 CAGA-GFP reporter, TGF-b stimulated, GFP fluorescence, 18 h. Potency, µM (top dose mostly 46.1 µM), usual class: inhibitors. 1,600 compounds, 41% hits; also: nearly all actives have a fitted effect of over 65% in size
TGFb COP inh: qHTS for Inhibitors of TGF-b: Hit Validation in HepG2 Cells using COP promoter. shares compounds with TGFb inhibitor. HepG2 COP-GFP TGF-b reporter, GFP fluorescence, 18 h; cells stimulated by added recombinant TGF-beta. Potency, µM (series often up to 46.1 µM), actives largely listed as inhibitors. 1,600 compounds, 3% hits. AID 720537, 2013; also: nearly all actives have a fitted effect of over 70% in size
Each line names hits and unclear results; the compound was inactive in the other large screens (follow-up assays come after a bar, where shown). The list is not random: actives were taken first. Their share in the collection is about 5.9%. Calls follow the shape of the dose curve; as a rule, active = well fitted curve in the direction sought with a large enough effect; inconclusive = small, poorly fitted or top-dose-only effect, or another doubt; inactive = no such curve, though single readings can be large; an effect the other way counts as inactive or inconclusive.

CCCCCCOc1ccc(N2C(=O)CC(N(CCc3ccc(S(N)(=O)=O)cc3)C(C)=O)C2=O)cc1 (stereo not drawn)	TGFb inhibitor inconclusive | TGFb CAGA inh inconclusive | HepG2 tox-2 inactive | CCL64 TGFb inh inactive | TGFb COP inh inactive
CC(=O)Nc1ccc(NC(=O)Nc2cccc(Cl)c2)cc1	none
COc1ccc2[nH]c3c(N4CCc5ccccc5C4)ncnc3c2c1	KB-V1 cytotox 2.59µM, TGFb inhibitor 7.08µM, KB-3-1 tox 2.59µM, S2 tox inconclusive, ATXN2 expr inh inconclusive | TGFb CAGA inh inconclusive | HepG2 tox-2 23.1µM | CCL64 TGFb inh 18.4µM | TGFb COP inh inconclusive
COC(=O)c1c(NC(NC(C)=O)C(Cl)(Cl)Cl)sc2c1CCCC2 (stereo not drawn)	TGFb inhibitor 12.6µM | TGFb CAGA inh 14.6µM | HepG2 tox-2 inactive | CCL64 TGFb inh 16.4µM | TGFb COP inh inactive
COP1(=O)CC(O)C(O)C(COCc2ccccc2)O1 (stereo not drawn)	none (no result: KB-V1 cytotox, KB-3-1 tox, S2 tox, ATXN2 expr inh)
Clc1ccc2nc(-c3cccc(Br)c3)c(Cc3ccsc3)n2c1	TGFb inhibitor 10µM | TGFb CAGA inh inconclusive | HepG2 tox-2 inconclusive | CCL64 TGFb inh inconclusive | TGFb COP inh inactive
COc1ccc([C@H]2CC(=O)C=C(c3ccc(Cl)c(C(F)(F)F)c3)C2)cc1	TGFb inhibitor 8.91µM | TGFb CAGA inh inconclusive | HepG2 tox-2 inconclusive | CCL64 TGFb inh inconclusive | TGFb COP inh inactive
CCOc1ccc(N2C(=O)CC(N(CCc3ccc(S(N)(=O)=O)cc3)C(C)=O)C2=O)cc1 (stereo not drawn)	none
CCN1/C(=C/C(C)=O)Sc2ccc(OC)cc21	KB-V1 cytotox inconclusive
CS(=O)(=O)n1nc(-c2ccco2)nc1NCc1ccccc1Cl	none
Cc1ccc(C)c(COC(=O)c2cccc(S(=O)(=O)N3CCCC3)c2)c1	KB-V1 cytotox inconclusive
Cc1cccc(NS(=O)(=O)c2ccc(C)c(C(=O)NC3CCN(Cc4ccccc4)CC3)c2)c1	TGFb inhibitor 10µM (no result: S2 tox, ATXN2 expr inh) | TGFb CAGA inh inconclusive | HepG2 tox-2 inactive | CCL64 TGFb inh inconclusive | TGFb COP inh inactive
O=S(=O)(/C(=C/c1ccc(C(F)(F)F)cc1)c1nc2ccccc2[nH]1)c1ccccc1	TGFb inhibitor 5µM, HepG2 tox-1 7.9µM, KB-3-1 tox 5.2µM, S2 tox 27µM, ATXN2 expr inh inconclusive | TGFb CAGA inh 2.9µM | HepG2 tox-2 2.6µM | CCL64 TGFb inh 1.8µM | TGFb COP inh inconclusive
CCNc1nc(N)c(C(=O)c2ccc(Cl)s2)s1	KB-V1 cytotox inconclusive, TGFb inhibitor 12.6µM, KB-3-1 tox inconclusive | TGFb CAGA inh 6.51µM | HepG2 tox-2 inconclusive | CCL64 TGFb inh inconclusive | TGFb COP inh inactive
COC(=O)C1(CC2CC(c3cccc(Br)c3)=NO2)CCN(C(=O)OC(C)(C)C)CC1 (stereo not drawn)	TGFb inhibitor inconclusive | TGFb CAGA inh 23µM | HepG2 tox-2 inconclusive | CCL64 TGFb inh inconclusive | TGFb COP inh inactive
CCOC(=O)CSc1nc2ccc(NC(=O)c3ccc(F)cc3)cc2s1	TGFb inhibitor inconclusive
